These results are taken from PubChem BioAssay (NCI).

About 79,000 compounds went through this panel and 15% of them were active in at least one assay; those are over-represented in the sample as a whole. The source made the active and inactive calls. No stated cut-off is given here; in the data, active means growth inhibition above about 70%; inactive means the rest.

A short description of this assay: NCI Yeast Anticancer Drug Screen. Data for the mec2-1 strain (AID 157). The conditions noted are these: S. cerevisiae mec2-1 strain, at 33.0 µM, active compounds read high. The method in brief: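 Test agents were screened against the mec2-1 yeast strain, with defined DNA repair or cell cycle alteration. Growth was scored as inhibition against vehicle-only controls.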
As for `NC1CCCCC1N.Nc1c(N=Nc2ccc(-c3ccc(N=Nc4cc(S(=O)(=O)[O-])c5ccccc5c4N)cc3)cc2)cc(S(=O)(=O)[O-])c2ccccc12.[OH3+].[OH3+].[Pt+4]`, the growth inhibition was 92% (active).
Regarding `COC(=O)CCC(NC(=S)N/N=C(\C)c1ccccn1)C(=O)OC` (configuration not stated), the growth inhibition is 57% (inactive).
On to `NC(=O)C(=O)NNc1ccccc1`, for which the growth inhibition was 81% (active).
As to `COc1cc(C2SCC(=O)N2c2ccc(-c3ccc(-n4c(-c5ccccc5)nc5ccccc5c4=O)cc3)cc2)ccc1O` (configuration not stated), the growth inhibition was 2% (inactive).
Turning to `COc1ccc(/C=C/c2sc3ccccc3[n+]2CCCCI)cc1OC`, the growth inhibition is 64% (inactive).
The same measure for `Cc1c(C(C)C)cc(OCCO)cc1C(C)C`: -10% (inactive); for `Cc1cc(NCCCCCCCCNc2cc(C)nc3cc(N)ccc23)c2ccc(N)cc2n1`: 98% (active); for `C=C(Cl)COC(=O)Nc1cccc(Cl)c1`: 0% (inactive).
As to `CC(=O)OC1CC2C(C)(C)C(=O)C=C[C@]2(C)C2CCC3(C)C(=CCC3[C@H](CO)C[C@H](O)C(=O)C(C)(C)O)[C@]12C` (some centres not stated), the growth inhibition is -40% (inactive).
On to `COc1ccc(/C=C/C(=O)c2ccccc2)cc1OC`, for which the growth inhibition is 47% (inactive).
For `COc1c(O)c(C=O)c(Br)c(C=O)c1O`, the growth inhibition was 47% (inactive).
Consider `O=[N+]([O-])c1cc(Cl)cnc1Br`, for which the growth inhibition was 85% (active).
In the case of `Cc1ccc2c(c1)C1(SC(C)C(=O)N1c1ccc(Cl)cc1)C(=O)N2` (configuration not stated), the growth inhibition is 85% (active).
For `COc1cc(CSc2ccc(O)cc2)cc(O)c1O`, the growth inhibition was -4% (inactive).
For the compound `Cc1ccc2c3ccc4c(c3n(C)c2c1)C(=O)C=CC4=O`, the growth inhibition was 23% (inactive).
Take `O=C(Nc1ccc(Cl)cc1)Nc1nnc2nc(C(C(=O)c3cccc([N+](=O)[O-])c3Cl)c3nc4nnc(NC(=O)Nc5ccc(Cl)cc5)n4[nH]c3=O)c(=O)[nH]n12`: the growth inhibition is 0% (inactive).
`O=C(O)C1CC(c2ccccc2)=NN1c1ccccc1` (configuration not stated): the growth inhibition was -43% (inactive).
With `CCCCc1ccc(-n2c(C)c(COC(=O)NC)c(COC(=O)NC)c2C)cc1`, the growth inhibition is 99% (active).
As to `CCC(=O)c1cc(C(=O)C(=S)SC)cc(C(=O)C(=S)SC)c1`, the growth inhibition is 98% (active).
In the case of `CCn1c(O)c(C=Nc2ccccc2)s/c1=N/Nc1nc(-c2ccccc2)cs1`, the growth inhibition is -1% (inactive).
Turning to `Cc1ccccc1N=C(NO)c1ccccc1`, the growth inhibition was 49% (inactive).
As for `Cc1nc2ccccc2nc1NNc1ccccc1`, the growth inhibition was 11% (inactive).
